According to the supplement of paper PMC3334620:
Over roughly 33,000 sequences, “E-score (-0.5 to 0.5)” has its median near -0.016; the highest 2% begin near 0.3. The entries come from a sample that favours the highest values as a whole.

target: T1, Yer184c (UniProt P39961); experiment: PBM E-score (8-mer binding enrichment) (E-score (-0.5 to 0.5)); higher = stronger / more preferred TF binding; details: protein concentration: 100 nM; construct: GST-full length
T1 sequence: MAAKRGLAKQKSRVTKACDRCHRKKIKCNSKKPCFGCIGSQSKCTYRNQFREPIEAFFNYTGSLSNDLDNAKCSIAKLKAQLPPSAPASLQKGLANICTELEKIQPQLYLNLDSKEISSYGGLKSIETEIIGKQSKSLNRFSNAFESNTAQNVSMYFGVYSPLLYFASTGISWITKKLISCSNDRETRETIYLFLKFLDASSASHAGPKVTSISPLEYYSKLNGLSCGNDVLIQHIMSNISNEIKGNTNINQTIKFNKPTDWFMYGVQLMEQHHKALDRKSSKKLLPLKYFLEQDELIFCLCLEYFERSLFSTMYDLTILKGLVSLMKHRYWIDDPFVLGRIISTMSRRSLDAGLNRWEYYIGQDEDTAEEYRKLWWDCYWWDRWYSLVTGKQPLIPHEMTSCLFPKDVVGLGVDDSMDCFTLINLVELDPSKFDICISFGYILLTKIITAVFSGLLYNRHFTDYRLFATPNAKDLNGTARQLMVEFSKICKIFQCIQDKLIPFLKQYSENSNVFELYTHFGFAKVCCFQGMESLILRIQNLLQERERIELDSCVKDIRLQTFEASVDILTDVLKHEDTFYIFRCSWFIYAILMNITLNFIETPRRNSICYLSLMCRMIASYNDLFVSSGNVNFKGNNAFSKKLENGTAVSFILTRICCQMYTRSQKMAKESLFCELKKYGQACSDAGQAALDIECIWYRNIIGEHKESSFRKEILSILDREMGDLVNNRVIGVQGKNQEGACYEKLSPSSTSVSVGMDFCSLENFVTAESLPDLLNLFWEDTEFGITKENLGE
Description: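 Universal 'all 10-mer' protein binding microarrays (Agilent AMADID 015681) probed with GST-tagged S. cerevisiae TFs (full-length or DBD) made by in vitro transcription/translation (PURExpress), about 100-200 nM. Bound TF was detected with fluorescent anti-GST. Each ungapped 8-mer (which stands for itself and its reverse complement) is scored by the PBM enrichment score (E-score), a modified Wilcoxon-Mann-Whitney statistic from -0.5 to +0.5, computed with the Universal PBM Analysis Suite. Scale: above 0.35 generally sequence-specific binding.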

Sequence	PBM E-score
AATACCGT	0.188
GCGGCTCA	0.2
GCCGCGAA	-0.0654
ACCCGGCT	0.22
ATTTTAGA	0.0124
AGCCGGCC	0.333
CCACGGAG	0.0656
ATACCGAA	0.322
CATCTCCG	0.37
AAAGCCGG	0.351
CTAGTAAC	-0.0898
CAACCGCC	-0.042
CCGGCTCC	0.293
CTCCCGGA	0.243
ATATGGAT	-0.0237
GAGGAGCA	-0.0781
AGCGCCGC	0.0842
ATTGTTTC	0.324
GACGGCAA	0.148
CCACCGGC	0.146
CGATGCGA	-0.0338
GTTTCGGA	0.304

Sequence	PBM E-score
ACCGGAAT	0.233
CAGGATAA	-0.0581
CAGGAAAC	0.117
ACCCCGCG	-0.119
AGTAGCCG	0.198
CCGGACCA	0.297
GACCGGCA	0.173
ATCGGAAT	0.379
ATACGGAA	0.412
GCTGTTAC	-0.0967
CCGCGGGA	0.324
CCAGCCCA	-0.258
GCGGTTAA	0.0539
GCCGAAAC	0.34
AAGTGATA	-0.118
TCGGGTAA	0.0925
CTGTGCTA	-0.119
AACTTACG	0.0113
ACTTCATA	-0.0295
GTCGGAAA	0.318
ACGAAAAG	0.187
AGCCGTAG	0.155

Sequence	PBM E-score
AGCCGCGC	0.103
CATGGTGC	-0.169
AAACCCCG	0.0829
GCGAGAAA	-0.0014
CCGAGCAG	0.17
CCTTGCCG	0.124
CGGGCTAA	0.0904
CCAGATGC	-0.103
ACTAACGA	0.00902
CGGAAAAG	0.248
CATGGCGC	-0.0606
GCCGGCAA	0.424
ACGGACTC	0.0365
AGCGCCAA	-0.231
ATTCCGAG	0.353
GGCCATAA	-0.102
ACTGGCGG	-0.0142
AACGGATC	0.306
CAACCGCA	0.0386
TTAATAAA	0.328
AGAATGCT	-0.168
CCCGGGAA	0.272

Sequence	PBM E-score
CCGGGAAA	0.35
AACATCGA	0.0284
CCTTCCGA	0.227
CCCCGCGA	-0.0621
AGAACGGC	0.176
GGCGGCGA	0.0554
CCGGCGAA	0.35
AATCCGGA	0.401
AGAGATAC	-0.0106
AGGCTGAT	-0.161
CGGCATGC	0.272
ACCAAAGT	-0.0125
CCGGATCC	0.372
AAGTGTCA	-0.293
ATATGATA	0.325
GAAGTAGC	-0.00548
CCCGCGGA	0.257
AAGCGTGT	-0.217
ATTCGGCC	0.292
CCTAGTTA	0.0429
ATTCTTTA	0.0489
AAGGCTTC	-0.0592
